From PubChem BioAssay
Compounds with a hit are over-represented: about 3.6% of the library has one in this group of screens.
VHR inh abs – VHR1 phosphatase inhibitors, primary screen, biochemical, absorbance, uHTS; AID 1654, 2009; inhibition, % at 13.3 µM; 290,000 compounds, 0.52% hits; recombinant VHR phosphatase, pNPP absorbance; in the data active = inhibition above about 50%
Target sequence (P51452 whole entry, looked up): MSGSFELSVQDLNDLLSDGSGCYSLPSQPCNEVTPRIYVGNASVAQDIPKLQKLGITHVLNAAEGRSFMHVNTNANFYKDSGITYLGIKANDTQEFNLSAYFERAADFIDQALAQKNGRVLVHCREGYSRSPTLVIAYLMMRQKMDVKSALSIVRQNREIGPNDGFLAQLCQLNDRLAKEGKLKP
Mtb FBA inh – Mtb FBA enzyme inhibitors, primary screen, biochemical, fluorescence, strain H37Rv | purified M. tuberculosis FBA, fluorescence read-out | inhibition, % at 1 µM | Fructose-bisphosphate aldolase (Mycobacterium tuberculosis (strain ATCC 25618 / H37Rv)), … | AID 588726, 2011 | 360,000 compounds, 2.3% hits; in the data active = inhibition above about 27%;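 note: 0% = vehicle and 100% = reference inhibitor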
Target sequence (P9WQA3 whole entry, looked up): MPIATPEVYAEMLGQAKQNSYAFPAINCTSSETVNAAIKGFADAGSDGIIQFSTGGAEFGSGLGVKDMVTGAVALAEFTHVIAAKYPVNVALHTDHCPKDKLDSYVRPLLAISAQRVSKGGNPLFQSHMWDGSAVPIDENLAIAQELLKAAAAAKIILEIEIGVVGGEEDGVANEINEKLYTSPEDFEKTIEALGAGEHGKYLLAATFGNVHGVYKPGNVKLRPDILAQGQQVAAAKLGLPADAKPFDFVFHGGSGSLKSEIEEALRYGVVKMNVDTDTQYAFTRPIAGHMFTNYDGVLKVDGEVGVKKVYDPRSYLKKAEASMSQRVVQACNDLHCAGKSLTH
Mtb hypoxia inh – PubChem AID 1159583 | M. tuberculosis hypoxia-regulated fluorescent reporter, fluorescence | fluorescence inhibition, % (test concentration not listed) | 300,000 compounds, 0.1% hits; in the data active = fluorescence inhibition mostly above about 23%, no sharp cut-off; inactive = mostly below about 17%
Mtb bLac sens – beta-lactam sensitization of Mtb H37Rv, H37Rv; inhibition, % at 25 µM; M. tuberculosis H37Rv growth with meropenem, percent inhibition; AID 434955, 2010; 330,000 compounds, 0.27% hits; call rule not given here;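 note: growth measured after seven days incubation then overnight dye step; 0% = bacteria only wells and 100% = bacteria with antibiotic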
GDH-TPI inh – GDH-TPI coupling enzyme inhibitors, primary screen, artefact control for M. tuberculosis FBA inhibitor project, biochemical, absorbance, full deck. 360,000 compounds, 1.2% hits. AID 588335, 2011. inhibition, % at 4.8 µM. GDH-TPI coupled enzyme counterscreen, NADH absorbance; in the data active = inhibition above about 30%;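 note: 0% = DMSO wells and 100% = wells lacking the enzyme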
* marks the source's active call; other numbers are inactive results; . = no result shown; + = active, no number.

SMILES	VHR inh abs	Mtb FBA inh	Mtb hypoxia inh	Mtb bLac sens	GDH-TPI inh
Cc1ccc(N(CC(=O)NN=Cc2cccnc2)S(=O)(=O)c2ccccc2)cc1	.	.	3	.	.
COc1cccc(Cn2c(=O)oc3ccccc32)c1	53*	2	0	4	4
O=C(NN1C(=O)c2ccccc2NC1c1ccccn1)c1ccc(Br)cc1 (stereo unspecified)	17	-2	-5	-11	2
CCOC(=O)C1C2COc3ccc(C)cc3C2N2C(=O)c3cc(Br)ccc3NC(=O)[C@@]12C (stereo partly specified)	.	.	-3	.	.
Cc1ccc(C=NNC(=O)c2cncc(Br)c2)o1	.	.	-4	.	.
CCOc1c2ccccc2nn1CCOC	.	10	6	-6	4
Cn1c(=O)c2cc(NC(=O)Nc3cccnc3)ccc2n1Cc1cccc(C(F)(F)F)c1	.	114*	.	.	5
Cc1ccc2nc(NC(=O)c3ccc(NS(=O)(=O)c4cccs4)cc3)sc2c1	56*	6	-6	8	10
COc1ccc(OC)c(/C=N/NC(=O)CNC(=O)c2cccc3ccccc23)c1	8	145*	.	0	6
Nc1nn2cc(-c3ccccc3)nc2c2ccccc12	-11	+	10	14	4
Oc1ccc(C=NN2CCCCC2)cc1O	.	.	9	.	.
CC(=O)c1cccc(NC(=O)CCc2nnc3ccc(NCc4ccc5c(c4)OCO5)nn23)c1	57*	5	-13	-6	-1
O=C(CC(=O)NC1CCCCC1)N/N=C/c1cccc2ccccc12	-5	1	.	-22	31*
COCCCn1c(=N)c(C(=O)NCc2ccc3c(c2)OCO3)cc2c(=O)n3cccc(C)c3nc21	.	-2	-4	.	4
O=c1c2cc(Br)ccc2nc(-c2ccc(Cl)cc2)n1O	52*	2	2	87	6
O=C(Nc1ccc(S(=O)(=O)NC2=NCCCCC2)cc1)c1ccc([N+](=O)[O-])s1	.	-2	17	16	12
COc1ccc(C(=O)NN=Cc2ccc(SC)cc2)cc1	.	.	6	.	.
O=C(c1ccc2c3c(cccc13)CC2)C1CCCN(C(=O)c2cc[n+]([O-])cc2)C1 (stereo unspecified)	3	19	7	0	6
O=C1NC(Cc2cn(S(=O)(=O)c3ccccc3)c3ccccc23)C(=O)NC1Cc1ccccc1 (stereo unspecified)	.	.	-1	.	.
COc1ccc(OC)c(C=NNC(=O)Cn2ccnc2C)c1	.	.	-2	.	.
CCC(O)(CC)C(=O)NN=Cc1cc(Br)cc(Br)c1O	.	.	11	.	.
O=C(CCN1C(=O)S/C(=C\c2ccc(F)cc2)C1=O)Nc1ccc(C(=O)O)c(O)c1	-14	6	.	94	43*
O=C(C=Cc1cccc([N+](=O)[O-])c1)N1CCN(C(=O)c2ccco2)CC1	.	.	-8	.	.
CCc1[nH]nc(C(=O)NN=Cc2ccncc2)c1C	.	.	-1	.	.
COc1ccc(C=NNC(=O)c2cc(-c3ccccc3)nc3ccccc23)cc1O	.	.	8	.	.
SMILES	VHR inh abs	Mtb FBA inh	Mtb hypoxia inh	Mtb bLac sens	GDH-TPI inh
CCCCNC(=O)c1cc2c(=O)n3cccc(C)c3nc2n(Cc2ccncc2)c1=N	9	151*	1	-5	-1
CC1(C)OC(=O)C(=CNc2cccc(O)c2)C(=O)O1	30	-1	19	-5	35*
CCCC1(C)Nc2ccccc2-c2nc3ccccc3n21 (stereo unspecified)	21	179*	11	0	21
CCOC(=O)c1cc2ccc(OC(=O)c3ccco3)cc2oc1=O	6	+	17	6	9
O=[N+]([O-])c1cccc(-c2ccc(/C=N/NC(=S)Nc3ccccc3)o2)c1	15	1	.	77	34*
ONC(=Nc1ccccc1)C(=Nc1ccccc1)NO	57*	0	7	4	5
C=CCn1c(SCC(=O)Nc2ccccc2OC)nnc1-c1ccco1	-10	.	.	.	.
CC(=O)c1cc2c(C)cc(=O)oc2cc1O	23	9	-16	-5	17
COc1ccc(-c2ccc(C=NNC(=O)Cc3nnc(N)s3)o2)cc1Cl	.	.	10	.	.
Oc1cc(NCc2cccnc2)ccc1-c1nc2ccccc2o1	9	11	0	98	64*
Cn1c(CCc2ccc(N)cc2)nc2ccccc21	7	0	14	6	-2
O=[N+]([O-])c1cccc(C=NNc2nc(C(Cl)(Cl)Cl)nc3ccccc23)c1	.	.	-8	.	.
COc1ccc(/C=C/C(=O)Nc2cccc(S(=O)(=O)NC3=NCCCCC3)c2)c(OC)c1	.	4	3	-1	36*
COc1ccc(/C=N/Nc2cc(=O)n(C)c(=O)n2C)cc1OC	-8	13	.	1	34*
COc1ccccc1/C=C/C=N/NC(=O)CN1CCN(S(=O)(=O)c2ccc(C)cc2)CC1	-1	-5	.	0	33*
COc1ccc(NC(=O)c2ccc(N3C(=O)C4CC=C(Cl)CC4C3=O)cc2)cc1 (stereo unspecified)	56*	2	-5	4	15
C=C(C)Cn1c2ccc(NC(=O)NCCc3cccs3)cc2c(=O)n1C	.	182*	.	.	9
COc1cc(C=NNC(=O)c2ccc3c(c2)OCO3)ccc1O	.	.	-5	.	.
CCCN1CCN(CCCNC(=O)c2cc3c(=O)oc4ccc(C)cc4c3s2)CC1	50*	6	8	-4	8
O=C(CNC(=O)c1ccc(F)cc1)N/N=C/c1ccc(O)c([N+](=O)[O-])c1	35	-3	.	1	37*
Cn1cc(S(=O)(=O)N2CCN(c3ccccc3F)CC2)c(=O)n(C)c1=O	53*	-1	-1	-4	3
CCOC(=O)N1C2=NC(C(=O)OC)=C(C(=O)OC)C3N(C)c4ccccc4[C@]23CC1C(=O)OC (stereo partly specified)	.	.	16	.	.
COC(=O)c1ccc(C(=O)OC)c(NC(=S)N2CCCC2)c1	21	3	1	-1	2
C#CC1(O)CCC2C3CCC4=CC(=O)CCC4=C3C=CC21C (stereo unspecified)	.	14	.	.	42*
CCOC(=O)C1=C(C)N=c2sc(=Cc3ccc(OCC(=O)O)cc3)c(=O)n2C1c1ccc(OC(C)C)cc1 (stereo unspecified)	.	.	9	.	.
Cn1c(O)c(/C=N/c2ncccn2)c(=O)n(C)c1=O	23	4	3	.	32*
COc1ccc(C(C)=NNC(=S)NCCc2ccccc2)c(O)c1	.	.	7	.	.
